# Test results: PubChem BioAssay AID1159580 (chemical genetic matrix, 2015)
# Where “and” joins values, the source holds several entries; their conditions need not be identical. Equal values may be shown once. In all, about 5,500 compounds went through this assay and about 2,000 (36%) were called active. About 18% were inconclusive and are not listed. The list shows a part of the results. A number with no mark means an inactive call. Rule as the data show it: active = normalized growth mostly below about 0.91 (no sharp cut-off); inconclusive = no clear call, values can overlap the other calls; inactive = mostly above about 0.92.
# Assay: chemical genetic growth profiling, strain panel (AID 1159580);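 also: tested at 20 µM; growth read once vehicle control cultures reached saturation at 30 °C; 1 = growth at the plate median or of vehicle wells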
# Settings: S. cerevisiae deletion strains, growth OD
smiles,measurement,setting,value
CC(C)CCCC(C)C1CCC2C3C[C@@H](O)[C@@]4(O)C[C@@H](O)CC[C@]4(C)C3CC[C@]12C (stereo partly drawn),normalized growth,"locus YAL013W, strain DEP1, stronger effect = lower value",1.01
same,normalized growth,"locus YAL021C, strain ccr4, stronger effect = lower value",0.951
same,normalized growth,"locus YAL026C, strain drs2, stronger effect = lower value",0.843 (active)
same,normalized growth,"locus YAL030W, strain snc1, stronger effect = lower value",0.988
same,normalized growth,"locus YBL061C, strain skt5, stronger effect = lower value",0.986
same,normalized growth,"locus YBR009C, strain hhf1, stronger effect = lower value",0.972
same,normalized growth,"locus YBR021W, strain FUR4, stronger effect = lower value",1.06
same,normalized growth,"locus YBR023C, strain chs3, stronger effect = lower value",0.994
same,normalized growth,"locus YBR171W, strain sec66, stronger effect = lower value",1.01
same,normalized growth,"locus YBR229C, strain ROT2, stronger effect = lower value",1.06
same,normalized growth,"locus YBR231C, strain swc5, stronger effect = lower value",1.01
same,normalized growth,"locus YBR279W, strain paf1, stronger effect = lower value",1.03
same,normalized growth,"locus YCL011C, strain gbp2, stronger effect = lower value",0.997
same,normalized growth,"locus YCL016C, strain dcc1, stronger effect = lower value",0.984
same,normalized growth,"locus YCL029C, strain bik1, stronger effect = lower value",1.04
same,normalized growth,"locus YCL061C, strain MRC1, stronger effect = lower value",0.966
same,normalized growth,"locus YCL069W, strain vba3, stronger effect = lower value",0.984
same,normalized growth,"locus YCR088W, strain abp1, stronger effect = lower value",1
same,normalized growth,"locus YDL005C, strain med2, stronger effect = lower value",0.996
same,normalized growth,"locus YDL035C, strain GPR1, stronger effect = lower value",1.06
same,normalized growth,"locus YDL040C, strain nat1, stronger effect = lower value",1.01
same,normalized growth,"locus YDL074C, strain BRE1, stronger effect = lower value",1.08
same,normalized growth,"locus YDL101C, strain DUN1, stronger effect = lower value",1.03
same,normalized growth,"locus YDL134C, strain PPH21, stronger effect = lower value",0.985
same,normalized growth,"locus YDL185W, strain tfp1, stronger effect = lower value",1.02
same,normalized growth,"locus YDL192W, strain arf1, stronger effect = lower value",0.999
same,normalized growth,"locus YDR001C, strain nth1, stronger effect = lower value",1
same,normalized growth,"locus YDR069C, strain doa4, stronger effect = lower value",0.992
same,normalized growth,"locus YDR101C, strain arx1, stronger effect = lower value",1.03
same,normalized growth,"locus YDR137W, strain rgp1, stronger effect = lower value",0.493 (active)
same,normalized growth,"locus YDR150W, strain NUM1, stronger effect = lower value",1.03
same,normalized growth,"locus YDR162C, strain NBP2, stronger effect = lower value",1.03
same,normalized growth,"locus YDR195W, strain ref2",1.04
same,normalized growth,"locus YDR297W, strain sur2, stronger effect = lower value",0.986
same,normalized growth,"locus YDR318W, strain mcm21, stronger effect = lower value",1.02
same,normalized growth,"locus YDR334W, strain swr1, stronger effect = lower value",1
same,normalized growth,"locus YDR335W, strain msn5, stronger effect = lower value",1
same,normalized growth,"locus YDR388W, stronger effect = lower value",1.01
same,normalized growth,"locus YDR392W, strain spt3, stronger effect = lower value",0.82
same,normalized growth,"locus YDR502C, strain sam2, stronger effect = lower value",1.02
same,normalized growth,"locus YEL003W, strain gim4, stronger effect = lower value",0.974
same,normalized growth,"locus YEL037C, strain rad23, stronger effect = lower value",1
same,normalized growth,"locus YEL061C, strain CIN8 (second series), stronger effect = lower value",0.999
same,normalized growth,"locus YER015W, strain faa2, stronger effect = lower value",0.987
same,normalized growth,"locus YER016W, strain bim1, stronger effect = lower value",0.994
same,normalized growth,"locus YER110C, stronger effect = lower value",1.03
same,normalized growth,"locus YER111C, strain swi4, stronger effect = lower value",0.987
same,normalized growth,"locus YER155C, strain BEM2 (second series), stronger effect = lower value",0.972
same,normalized growth,"locus YER155C, strain BEM2, stronger effect = lower value",1
same,normalized growth,"locus YER167W, strain BCK2, stronger effect = lower value",1.04
same,normalized growth,"locus YFR010W, strain ubp6, stronger effect = lower value",1
same,normalized growth,"locus YGL078C, strain dbp3, stronger effect = lower value",1.02
same,normalized growth,"locus YGL086W, strain mad1, stronger effect = lower value",1.01
same,normalized growth,"locus YGL167C, strain pmr1, stronger effect = lower value",1
same,normalized growth,"locus YGL173C, strain kem1, stronger effect = lower value",0.992
same,normalized growth,"locus YGL227W, strain vid30, stronger effect = lower value",1
same,normalized growth,"locus YGL240W, strain doc1, stronger effect = lower value",1.02
same,normalized growth,"locus YGL248W, strain PDE1, stronger effect = lower value",1.02
same,normalized growth,"locus YGL253W, strain hxk2, stronger effect = lower value",0.996
same,normalized growth,"locus YGR078C, strain PAC10, stronger effect = lower value",1
same,normalized growth,"locus YGR135W, strain pre9, stronger effect = lower value",0.99
same,normalized growth,"locus YGR252W, strain gcn5, stronger effect = lower value",0.993
same,normalized growth,"locus YHR013C, strain ard1, stronger effect = lower value",1
same,normalized growth,"locus YHR027C, strain rpn1, stronger effect = lower value",0.991
same,normalized growth,"locus YHR030C, strain SLT2, stronger effect = lower value",1.02 and 1.06
same,normalized growth,"locus YHR079C, strain IRE1 (second series), stronger effect = lower value",1.01
same,normalized growth,"locus YHR079C, strain IRE1, stronger effect = lower value",1.04
same,normalized growth,"locus YHR094C, strain hxt1, stronger effect = lower value",1.02
same,normalized growth,"locus YHR129C, strain ARP1, stronger effect = lower value",1.03
same,normalized growth,"locus YHR142W, strain chs7, stronger effect = lower value",1.02
same,normalized growth,"locus YHR200W, strain rpn10, stronger effect = lower value",1.02
same,normalized growth,"locus YIL066C, strain RNR3, stronger effect = lower value",1.02
same,normalized growth,"locus YIL073C, strain SPO22, stronger effect = lower value",1.04
same,normalized growth,"locus YIL125W, strain kgd1, stronger effect = lower value",1.02
same,normalized growth,"locus YIR030C, strain dcg1, stronger effect = lower value",1.01
same,normalized growth,"locus YJL092W, strain hpr5, stronger effect = lower value",1.01
same,normalized growth,"locus YJL095W, strain BCK1 (second series), stronger effect = lower value",0.998
same,normalized growth,"locus YJL095W, strain BCK1, stronger effect = lower value",0.981 and 1.05
same,normalized growth,"locus YJL115W, strain asf1, stronger effect = lower value",0.994
same,normalized growth,"locus YJL129C, strain trk1, stronger effect = lower value",1.01
same,normalized growth,"locus YJL134W, strain LCB3, stronger effect = lower value",1.03
same,normalized growth,"locus YJL154C, strain vps35, stronger effect = lower value",1
same,normalized growth,"locus YJL164C, strain tpk1, stronger effect = lower value",0.99
same,normalized growth,"locus YJL166W, strain qcr8, stronger effect = lower value",0.98
same,normalized growth,"locus YJL168C, strain set2, stronger effect = lower value",1.01
same,normalized growth,"locus YJL187C, strain SWE1 (second series), stronger effect = lower value",1.02
same,normalized growth,"locus YJL187C, strain SWE1, stronger effect = lower value",1
same,normalized growth,"locus YJR043C, strain POL32, stronger effect = lower value",1.03
same,normalized growth,"locus YJR066W, strain TOR1, stronger effect = lower value",1.01
same,normalized growth,"locus YKL009W, strain mrt4, stronger effect = lower value",0.971
same,normalized growth,"locus YKL068W, stronger effect = lower value",1.01
same,normalized growth,"locus YKL085W, strain MDH1 (second series), stronger effect = lower value",1.01
same,normalized growth,"locus YKL085W, strain MDH1, stronger effect = lower value",1.01
same,normalized growth,"locus YKL160W, strain elf1, stronger effect = lower value",0.998
same,normalized growth,"locus YKR001C, strain vps1, stronger effect = lower value",1.05
same,normalized growth,"locus YKR026C, strain gcn3, stronger effect = lower value",1
same,normalized growth,"locus YKR091W, strain srl3, stronger effect = lower value",1
same,normalized growth,"locus YLL001W, strain dnm1, stronger effect = lower value",0.949
same,normalized growth,"locus YLL026W, stronger effect = lower value",0.995
same,normalized growth,"locus YLL041C, strain sdh2, stronger effect = lower value",1
same,normalized growth,"locus YLR027C, strain aat2, stronger effect = lower value",0.989
same,normalized growth,"locus YLR039C, strain RIC1, stronger effect = lower value",0.777
same,normalized growth,"locus YLR058C, strain SHM2, stronger effect = lower value",1.02
same,normalized growth,"locus YLR102C, strain apc9, stronger effect = lower value",1.01
same,normalized growth,"locus YLR113W, strain HOG1, stronger effect = lower value",1.06
same,normalized growth,"locus YLR221C, strain rsa3, stronger effect = lower value",0.976
same,normalized growth,"locus YLR258W, strain gsy2, stronger effect = lower value",0.975
same,normalized growth,"locus YLR262C, strain YPT6 (second series), stronger effect = lower value",0.502 (active)
same,normalized growth,"locus YLR262C, strain YPT6, stronger effect = lower value",0.78
same,normalized growth,"locus YLR268W, strain sec22, stronger effect = lower value",1.05
same,normalized growth,"locus YLR320W, strain mms22, stronger effect = lower value",0.941
same,normalized growth,"locus YLR330W, strain CHS5, stronger effect = lower value",1
same,normalized growth,"locus YLR342W, strain FKS1 (second series), stronger effect = lower value",1.03
same,normalized growth,"locus YLR342W, strain FKS1, stronger effect = lower value",0.986
same,normalized growth,"locus YLR357W, strain rsc2, stronger effect = lower value",1.01
same,normalized growth,"locus YLR370C, strain arc18, stronger effect = lower value",1
same,normalized growth,"locus YLR371W, strain rom2, stronger effect = lower value",1.02
same,normalized growth,"locus YLR384C, strain iki3, stronger effect = lower value",0.979
same,normalized growth,"locus YLR418C, strain cdc73, stronger effect = lower value",1.03
same,normalized growth,"locus YML016C, strain PPZ1, stronger effect = lower value",1.05
same,normalized growth,"locus YML032C, strain rad52, stronger effect = lower value",0.977
same,normalized growth,"locus YML120C, strain ndi1, stronger effect = lower value",0.996
same,normalized growth,"locus YML124C, strain tub3, stronger effect = lower value",1.02
same,normalized growth,"locus YMR058W, strain fet3, stronger effect = lower value",0.996
same,normalized growth,"locus YMR078C, strain ctf18, stronger effect = lower value",1.02
same,normalized growth,"locus YMR125W, strain sto1, stronger effect = lower value",1.02
same,normalized growth,"locus YMR129W, stronger effect = lower value",0.989
same,normalized growth,"locus YMR205C, strain PFK2, stronger effect = lower value",0.954
same,normalized growth,"locus YMR223W, strain ubp8, stronger effect = lower value",1
same,normalized growth,"locus YMR231W, strain pep5, stronger effect = lower value",0.99
same,normalized growth,"locus YMR307W, strain GAS1, stronger effect = lower value",1.06
same,normalized growth,"locus YNL067W, strain RPL9B, stronger effect = lower value",1.02
same,normalized growth,"locus YNL071W, strain lat1, stronger effect = lower value",0.999
same,normalized growth,"locus YNL153C, strain GIM3, stronger effect = lower value",1.02
same,normalized growth,"locus YNL183C, strain NPR1, stronger effect = lower value",0.992
same,normalized growth,"locus YNL209W, strain ssb2, stronger effect = lower value",0.994
same,normalized growth,"locus YNL233W, strain BNI4, stronger effect = lower value",1
same,normalized growth,"locus YNL248C, strain rpa49, stronger effect = lower value",0.98
same,normalized growth,"locus YNL250W, strain rad50, stronger effect = lower value",1.02
same,normalized growth,"locus YNL271C, strain bni1, stronger effect = lower value",1.02
same,normalized growth,"locus YNL298W, strain CLA4, stronger effect = lower value",1.02
same,normalized growth,"locus YNL307C, strain MCK1, stronger effect = lower value",1.02
same,normalized growth,"locus YNL322C, strain KRE1 (second series), stronger effect = lower value",0.986
same,normalized growth,"locus YNL322C, strain KRE1, stronger effect = lower value",1.01
same,normalized growth,"locus YNR049C, strain mso1, stronger effect = lower value",1
same,normalized growth,"locus YNR052C, strain pop2, stronger effect = lower value",0.996
same,normalized growth,"locus YOL012C, strain htz1",1.32
same,normalized growth,"locus YOL147C, strain pex11, stronger effect = lower value",1.02
same,normalized growth,"locus YOR001W, strain rrp6, stronger effect = lower value",0.977
same,normalized growth,"locus YOR061W, strain CKA2, stronger effect = lower value",1.03
same,normalized growth,"locus YOR069W, strain VPS5, stronger effect = lower value",1.01
same,normalized growth,"locus YOR070C, strain gyp1, stronger effect = lower value",0.972
same,normalized growth,"locus YOR080W, strain dia2, stronger effect = lower value",1
same,normalized growth,"locus YOR083W, strain WHI5, stronger effect = lower value",0.983
same,normalized growth,"locus YOR106W, strain vam3, stronger effect = lower value",1.04
same,normalized growth,"locus YOR136W, strain idh2, stronger effect = lower value",1.02
same,normalized growth,"locus YOR144C, strain elg1, stronger effect = lower value",1.02
same,normalized growth,"locus YOR184W, strain ser1, stronger effect = lower value",1.02
same,normalized growth,"locus YOR231W, strain MKK1, stronger effect = lower value",1.06
same,normalized growth,"locus YOR265W, strain rbl2, stronger effect = lower value",0.993
same,normalized growth,"locus YOR270C, strain vph1, stronger effect = lower value",1.02
same,normalized growth,"locus YOR290C, strain snf2, stronger effect = lower value",0.994
same,normalized growth,"locus YOR316C, strain cot1, stronger effect = lower value",1.02
same,normalized growth,"locus YPL051W, strain arl3, stronger effect = lower value",0.956
same,normalized growth,"locus YPL078C, strain atp4, stronger effect = lower value",0.987
same,normalized growth,"locus YPL106C, strain sse1, stronger effect = lower value",1.01
same,normalized growth,"locus YPL240C, strain hsp82, stronger effect = lower value",1
same,normalized growth,"locus YPL256C, strain CLN2, stronger effect = lower value",1.05
same,normalized growth,"locus YPR119W, strain clb2, stronger effect = lower value",1.02
same,normalized growth,"locus YPR141C, strain kar3, stronger effect = lower value",1.02
same,normalized growth,"locus YPR163C, strain tif3, stronger effect = lower value",1.01
same,normalized growth,"locus YPR167C, strain met16, stronger effect = lower value",1.03
same,normalized growth,"strain wtn01, stronger effect = lower value",1.07
